# The supplement of paper PMC4466140
# What was measured:
# Assay in all cases: SPOT peptide array binding signal intensity (averaged, normalized) (arbitrary units (background-subtracted, floor 0; scale differs between SH3 domains)); higher = stronger binding of the SH3 domain to the peptide
# AgAbp1 = target: AgAbp1
# How it was run: (§1)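 E. coli BL21(DE3) was used to express GST-fused SH3 domains from four yeast species, which were then purified on glutathione Sepharose. These were incubated at 10 μg/ml in TBS-based blocking buffer overnight at 4°C on cellulose membranes carrying synthetic 15-mer peptides, in which cysteines were replaced by serines. Binding signal is the replicate average of normalized, background-subtracted spot intensity, in arbitrary units that differ between domains.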
# AgBbc1 = target: AgBbc1
# How it was run: as §1
# AgBem1-D1 = target: AgBem1-D1
# How it was run: as §1
# AgBzz1-D1 = target: AgBzz1-D1
# How it was run: as §1
# AgBzz1-D2 = target: AgBzz1-D2
# How it was run: as §1
# AgCyk3 = target: AgCyk3
# How it was run: as §1
# AgFus1 = target: AgFus1
# How it was run: as §1
# AgHof1 = target: AgHof1
# How it was run: as §1
# AgHse1 = target: AgHse1
# How it was run: as §1
# AgLsb1 = target: AgLsb1
# How it was run: as §1
# AgLsb4 = target: AgLsb4
# How it was run: as §1
# AgMyo5 = target: AgMyo5
# How it was run: as §1
# AgNbp2 = target: AgNbp2
# How it was run: as §1
# AgRvs167 = target: AgRvs167
# How it was run: as §1
# AgSho1 = target: AgSho1
# How it was run: as §1
# AgSla1-D1-D2 = target: AgSla1-D1-D2
# How it was run: as §1
# AgSla1-D3 = target: AgSla1-D3
# How it was run: as §1
# CaAbp1-D1 = target: CaAbp1-D1
# How it was run: as §1
# CaAbp1-D2 = target: CaAbp1-D2
# How it was run: as §1
# CaBbc1 = target: CaBbc1
# How it was run: as §1
# CaBem1-D1 = target: CaBem1-D1
# How it was run: as §1
# CaBzz1-D1 = target: CaBzz1-D1
# How it was run: as §1
# CaBzz1-D2 = target: CaBzz1-D2
# How it was run: as §1
# CaCyk3 = target: CaCyk3
# How it was run: as §1
# CaFus1 = target: CaFus1
# How it was run: as §1
# CaHof1 = target: CaHof1
# How it was run: as §1
# CaHse1 = target: CaHse1
# How it was run: as §1
# CaLsb1 = target: CaLsb1
# How it was run: as §1
# CaLsb4 = target: CaLsb4
# How it was run: as §1
# CaMyo5 = target: CaMyo5
# How it was run: as §1
# CaNbp2 = target: CaNbp2
# How it was run: as §1
# CaRvs167 = target: CaRvs167
# How it was run: as §1
# CaRvs167-3 = target: CaRvs167-3
# How it was run: as §1
# CaSho1 = target: CaSho1
# How it was run: as §1
# CaSla1-D1-D2 = target: CaSla1-D1-D2
# How it was run: as §1
# CaSla1-D3 = target: CaSla1-D3
# How it was run: as §1
# ScAbp1 = target: ScAbp1
# How it was run: as §1
# ScBbc1 = target: ScBbc1
# How it was run: as §1
# ScBem1-D1 = target: ScBem1-D1
# How it was run: as §1
# ScBzz1-D1 = target: ScBzz1-D1
# How it was run: as §1
# ScBzz1-D2 = target: ScBzz1-D2
# How it was run: as §1
# ScCyk3 = target: ScCyk3
# How it was run: as §1
# ScFus1 = target: ScFus1
# How it was run: as §1
# ScHof1 = target: ScHof1
# How it was run: as §1
# ScHse1 = target: ScHse1
# How it was run: as §1
# ScLsb1 = target: ScLsb1
# How it was run: as §1
# ScLsb2 = target: ScLsb2
# How it was run: as §1
# ScLsb3 = target: ScLsb3
# How it was run: as §1
# ScLsb4 = target: ScLsb4
# How it was run: as §1
# ScMyo3 = target: ScMyo3
# How it was run: as §1
# ScMyo5 = target: ScMyo5
# How it was run: as §1
# ScNbp2 = target: ScNbp2
# How it was run: as §1
# ScPex13 = target: ScPex13
# How it was run: as §1
# ScRvs167 = target: ScRvs167
# How it was run: as §1
# ScSho1 = target: ScSho1
# How it was run: as §1
# ScSla1-D1-D2 = target: ScSla1-D1-D2
# How it was run: as §1
# ScSla1-D3 = target: ScSla1-D3
# How it was run: as §1
# SpAbp1-D1 = target: SpAbp1-D1
# How it was run: as §1
# SpBbc1 = target: SpBbc1
# How it was run: as §1
# SpBzz1-D1 = target: SpBzz1-D1
# How it was run: as §1
# SpBzz1-D2 = target: SpBzz1-D2
# How it was run: as §1
# SpCyk3 = target: SpCyk3
# How it was run: as §1
# SpHof1 = target: SpHof1
# How it was run: as §1
# SpHof1-2 = target: SpHof1-2
# How it was run: as §1
# SpHof1-3 = target: SpHof1-3
# How it was run: as §1
# SpHse1 = target: SpHse1
# How it was run: as §1
# SpLsb1 = target: SpLsb1
# How it was run: as §1
# SpLsb4 = target: SpLsb4
# How it was run: as §1
# SpMyo1 = target: SpMyo1
# How it was run: as §1
# SpNbp2 = target: SpNbp2
# How it was run: as §1
# SpPex13 = target: SpPex13
# How it was run: as §1
# SpRvs167 = target: SpRvs167
# How it was run: as §1
# SpSla1-D1-D2 = target: SpSla1-D1-D2
# How it was run: as §1
# SpSla1-D3 = target: SpSla1-D3
# How it was run: as §1
binder,measurement,setting,value
STKKPRPPVKSKPKH,SPOT peptide array binding signal intensity,AgAbp1,553
same,SPOT peptide array binding signal intensity,AgBbc1,104
same,SPOT peptide array binding signal intensity,AgBem1-D1,1
same,SPOT peptide array binding signal intensity,AgBzz1-D1,72
same,SPOT peptide array binding signal intensity,AgBzz1-D2,38
same,SPOT peptide array binding signal intensity,AgCyk3,≤ 0
same,SPOT peptide array binding signal intensity,AgFus1,9
same,SPOT peptide array binding signal intensity,AgHof1,1.25
same,SPOT peptide array binding signal intensity,AgHse1,71.5
same,SPOT peptide array binding signal intensity,AgLsb1,≤ 0
same,SPOT peptide array binding signal intensity,AgLsb4,4
same,SPOT peptide array binding signal intensity,AgMyo5,3.25
same,SPOT peptide array binding signal intensity,AgNbp2,9
same,SPOT peptide array binding signal intensity,AgRvs167,1.83
same,SPOT peptide array binding signal intensity,AgSho1,23
same,SPOT peptide array binding signal intensity,AgSla1-D1-D2,7
same,SPOT peptide array binding signal intensity,AgSla1-D3,≤ 0
same,SPOT peptide array binding signal intensity,CaAbp1-D1,1410
same,SPOT peptide array binding signal intensity,CaAbp1-D2,1100
same,SPOT peptide array binding signal intensity,CaBbc1,292
same,SPOT peptide array binding signal intensity,CaBem1-D1,4
same,SPOT peptide array binding signal intensity,CaBzz1-D1,104
same,SPOT peptide array binding signal intensity,CaBzz1-D2,104
same,SPOT peptide array binding signal intensity,CaCyk3,2
same,SPOT peptide array binding signal intensity,CaFus1,29
same,SPOT peptide array binding signal intensity,CaHof1,1.25
same,SPOT peptide array binding signal intensity,CaHse1,≤ 0
same,SPOT peptide array binding signal intensity,CaLsb1,0.5
same,SPOT peptide array binding signal intensity,CaLsb4,≤ 0
same,SPOT peptide array binding signal intensity,CaMyo5,2.5
same,SPOT peptide array binding signal intensity,CaNbp2,21
same,SPOT peptide array binding signal intensity,CaRvs167,0.333
same,SPOT peptide array binding signal intensity,CaRvs167-3,6.25
same,SPOT peptide array binding signal intensity,CaSho1,19.5
same,SPOT peptide array binding signal intensity,CaSla1-D1-D2,318
same,SPOT peptide array binding signal intensity,CaSla1-D3,≤ 0
same,SPOT peptide array binding signal intensity,ScAbp1,2130
same,SPOT peptide array binding signal intensity,ScBbc1,5.5
same,SPOT peptide array binding signal intensity,ScBem1-D1,14
same,SPOT peptide array binding signal intensity,ScBzz1-D1,4.5
same,SPOT peptide array binding signal intensity,ScBzz1-D2,13
same,SPOT peptide array binding signal intensity,ScCyk3,≤ 0
same,SPOT peptide array binding signal intensity,ScFus1,≤ 0
same,SPOT peptide array binding signal intensity,ScHof1,≤ 0
same,SPOT peptide array binding signal intensity,ScHse1,110
same,SPOT peptide array binding signal intensity,ScLsb1,0.5
same,SPOT peptide array binding signal intensity,ScLsb2,3
same,SPOT peptide array binding signal intensity,ScLsb3,153
same,SPOT peptide array binding signal intensity,ScLsb4,1
same,SPOT peptide array binding signal intensity,ScMyo3,5.5
same,SPOT peptide array binding signal intensity,ScMyo5,≤ 0
same,SPOT peptide array binding signal intensity,ScNbp2,22
same,SPOT peptide array binding signal intensity,ScPex13,≤ 0
same,SPOT peptide array binding signal intensity,ScRvs167,≤ 0
same,SPOT peptide array binding signal intensity,ScSho1,269
same,SPOT peptide array binding signal intensity,ScSla1-D1-D2,34.5
same,SPOT peptide array binding signal intensity,ScSla1-D3,16.8
same,SPOT peptide array binding signal intensity,SpAbp1-D1,193
same,SPOT peptide array binding signal intensity,SpBbc1,8
same,SPOT peptide array binding signal intensity,SpBzz1-D1,47
same,SPOT peptide array binding signal intensity,SpBzz1-D2,2
same,SPOT peptide array binding signal intensity,SpCyk3,≤ 0
same,SPOT peptide array binding signal intensity,SpHof1,11.8
same,SPOT peptide array binding signal intensity,SpHof1-2,3.5
same,SPOT peptide array binding signal intensity,SpHof1-3,274
same,SPOT peptide array binding signal intensity,SpHse1,44.5
same,SPOT peptide array binding signal intensity,SpLsb1,383
same,SPOT peptide array binding signal intensity,SpLsb4,30
same,SPOT peptide array binding signal intensity,SpMyo1,≤ 0
same,SPOT peptide array binding signal intensity,SpNbp2,≤ 0
same,SPOT peptide array binding signal intensity,SpPex13,≤ 0
same,SPOT peptide array binding signal intensity,SpRvs167,≤ 0
same,SPOT peptide array binding signal intensity,SpSla1-D1-D2,8
same,SPOT peptide array binding signal intensity,SpSla1-D3,≤ 0
